Reference: PubChem BioAssay (NCI)
Compounds without any hit were thinned out: in the full panel of roughly 83,000, 20% have a hit.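 Treatment: one concentration, 48 hours, 96-well format. Scoring: percent growth, with anything below 10 considered active.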 Activity calls are given as the source filed them.

system: NCI-H460 lung; test: NCI-60 one-dose screen, 48 h (100 = growth as untreated, 0 = no growth, -100 = all killed); conditions: 10 µM unless noted

SMILES | growth
O=c1[nH]c(=O)n(Cc2ccc(F)cc2)cc1F | 108% [50 µM] (inactive)
CC(=O)Nc1ccccc1-c1n[nH]c(=O)[nH]c1=O | 104% (inactive)
CCOC(=O)c1[nH]c2cc(Cl)ccc2c1[C@@H](C(=O)NC(C)(C)C)N(CC)C(=O)CCCCC#Cc1cccc2c1CN(C1CCC(=O)NC1=O)C2=O (stereo partly drawn) | 13.9% (inactive)
NS(=O)(=O)c1ccc(C(=O)N/N=C(\CS(=O)(=O)c2ccccc2)c2cc3cc(Br)ccc3o2)cc1 | 96.3% (inactive)
O=C1Nc2ccc(Cl)cc2/C1=N/N=C(c1ccccc1)c1ccccc1 | 100% (inactive)
Cc1c(C(=O)Nc2nc(-c3ccccc3)cs2)nnn1-c1cccc2ccccc12 | 56.4% [50 µM] (inactive)
COc1ccc(NS(=O)(=O)c2ccc(-c3cnc(C4CC4)o3)cc2)cc1 | 33.2% (inactive)
O=c1[nH]c(-c2ccncc2)nc2sc3c(c12)CCCCCC3 | 30.4% (inactive)
CC(C)OC1=C(Cl)C(=O)c2ccccc2C1=O | 103% (inactive)
O=c1nc(NO)[nH]c(=O)n1Cc1ccccc1 | 109% (inactive)
COc1c(O)c2c3c(c1OC)-c1ccccc1CC3N(S(=O)(=O)c1ccc(C)cc1)CC2 (stereo not drawn) | 23.3% (inactive)
Fc1c[c-]c(-c2ccccn2)c(F)c1.Fc1c[c-]c(-c2ccccn2)c(F)c1.[Cl][Pt+].[Cl][Pt+].c1ccc([PH+](C[PH+](c2ccccc2)c2ccccc2)c2ccccc2)cc1 | 8.7% (active)
O=C(c1ccc2ncc(-c3nc(NC4CC4)ncc3F)n2c1)N1CCOCC1 | 4.24% (active)
